Measurements as given in article PMC4552634, “A New Set of Chemical Starting Points with Plasmodium falciparum Transmission-Blocking Potential for Antimalarial Drug Discovery” (PLoS ONE, 2015).
Like-named read-outs stand apart in the source and are kept apart here. Screen size: about 13,000 compounds; about 3,200 (25%) showed an effect of 50% or more. The list shows a part of the results.

System: P. falciparum stage V gametocytes
Parameters: BacTiter-Glo ATP luminescence viability of purified stage V gametocytes in 384-well plates, per cent inhibition versus DMSO
Conditions: 48 h, 5 µM, inhibitor

Structure (SMILES)	% Inhibition	% Inhibition (% Inhibition)
O=C(/C=C/c1cccc(Cl)c1)NC1CCC(CN2CCC(c3c[nH]c4ccccc34)CC2)CC1 (centres unmarked) [TCMDC-139715]		101.4%
COc1cc(NC(=O)/C=C/c2ccc(-c3ccccc3)cc2)ccc1OCCN(C(C)C)C(C)C [TCMDC-139961]	-1.594%	
CCCCN(CCCC)C(=N)c1cccc2c1CCCC2 [TCMDC-131553]	17.3%	
Cc1[nH]c(C)c(-c2ccc(-c3ccc(C#N)cc3)nc2)c(=O)c1Br [TCMDC-136169]	28.48%	
O=C(Nc1cccnc1)c1cc(-c2cccnc2)nc2ccc(Br)cc12 [TCMDC-125212]	10.18%	
COc1cc(Cl)c(C)cc1-n1cc(C(=O)c2cc(Br)ccc2O)cc(C#N)c1=O [TCMDC-123630]	-51.04%	
CN(Cc1cnc2nc(N)nc(N)c2n1)c1ccc(C(=O)NC(CCC(=O)O)C(=O)O)cc1 (centres unmarked) [TCMDC-123832]		33.25%
CC(=O)Nc1ncc(C(=O)Nc2cccc(-c3cccc(-c4nc5ccc(C(F)(F)F)cc5[nH]4)c3)c2)s1 [TCMDC-136918]	17.49%	
CCCOc1ccccc1C(=O)Nc1nonc1-c1ccc(OCC)c(OCC)c1 [TCMDC-124767]	53.72%	
N#Cc1ccc(CN2CCC(Oc3ccc(NC(=O)c4cccs4)cc3)CC2)cc1 [TCMDC-133953]	32.19%	
C=Cc1cc(NC(=O)N2CCc3cc(OC)c(C(F)(F)F)cc32)cc(-c2cccnc2)c1 [TCMDC-139030]	-6.517%	
CCC(CCON1C(N)=NC(N)=NC1(C)C)c1ccc(Cl)cc1 (centres unmarked) [TCMDC-131710]	30.1%	
CCn1c2c(c(=N)c3ccccc31)CCC2 [TCMDC-125756]	-4.824%	
Cc1cc(N2CCN(CC3CCCCC3)CC2)nc(Nc2ccc(Br)cc2)n1 [TCMDC-137021]	-43.3%	
Cc1cc(OCC(=O)Nc2ccc(-c3nc4ccccc4[nH]3)cc2)cc(C)c1Cl [TCMDC-125674]	-10.97%	
O=C(/C=C/c1ccc(C(F)(F)F)cc1)NCCCCCN1CCN(C(=O)Nc2ccc(Cl)cc2)CC1 [TCMDC-136095]	-21.7%	
OC(CNc1cccc(Cl)c1)Cn1c2ccc(Cl)cc2c2cc(Cl)ccc21 (centres unmarked) [TCMDC-125716]	20.85%	
COc1cc(OC)nc(C(Sc2ccc(NC(=O)c3cccs3)cc2)c2ccccc2)n1 (centres unmarked) [TCMDC-124257]	44.54%	
COc1ccc(-c2cc(C(=O)N[C@@H](CC3CCCCC3)C(=O)NCCN3CCCCC3)ccc2O)cc1 [TCMDC-140805]	23%	
COc1ccc2nc(C)cc(NN=Cc3ccccc3F)c2c1 [TCMDC-142083]	38.04%	
COc1cc2nc(N3CCC(CCCC4CCNCC4)CC3)nc(NCc3ccccn3)c2cc1OC [TCMDC-138494]	104%	
O=C(/C=C/c1cccc(Cl)c1)NC1CCC(CN2CCC(c3c[nH]c4ccccc34)CC2)CC1 (centres unmarked) [TCMDC-139700]		105.2%

Structure (SMILES)	% Inhibition	% Inhibition (% Inhibition)
O=S(=O)(NCCN1CCCC1)c1ccc(-c2ccc(CNCc3ccccc3)cc2)cc1 [TCMDC-132228]	101.6%	
O=S(=O)(NCCN1CCCC1)c1ccc(-c2ccc(CNCc3ccsc3)cc2)s1 [TCMDC-132285]	78.64%	
O=C(Nc1ccc(Cn2ncc(N3CCCNCC3)c(Cl)c2=O)cc1)Nc1cccc(SC(F)(F)F)c1 [TCMDC-133321]	-32.98%	
Cc1ccn2c(C(=O)N3CCN(c4cccc5c4nc(-c4ccoc4)n5Cc4ccccn4)CC3)c(C)nc2c1 [TCMDC-134556]	-25.5%	
CC(C)(CNC(=O)C1CCN(CCOc2ccc(Cl)cc2)CC1)c1nc(-c2ccc(Cl)c(O)c2)c(-c2ccncc2)[nH]1 [TCMDC-141124]	-30.29%	
O=c1cc(NCCCNC2CCOc3c(Cl)cc(Cl)cc32)[nH]c2ccccc12 (stereo not drawn) [TCMDC-139477]	33.79%	
Cc1cccc2[nH]c(-c3cccc(-c4cccc(NC(=O)CC5NC(=O)c6ccccc65)c4)c3)nc12 (stereo not drawn) [TCMDC-137093]	12.03%	
Cc1c(CNCCCNc2nc3ccncc3[nH]2)sc(Br)c1Br [TCMDC-140512]	32.17%	
Cc1cc(=O)c(-c2ccc(Oc3cccc(C(F)(F)F)c3)cc2)c(C)[nH]1 [TCMDC-137536]		72.24%
COc1ccc2nccc([C@@H](O)CN3CCC(NCc4ccc5c(c4)N(C)C(=O)CO5)CC3)c2c1 [TCMDC-141093]	-7.365%	
O=C(Nc1cccc(-c2cccc(-c3ccc(F)cc3)n2)c1)c1ccc([N+](=O)[O-])o1 [TCMDC-124807]	101.6%	
Cc1noc(C)c1S(=O)(=O)N(C)Cc1ccc(-c2ccc(Cl)cc2)o1 [TCMDC-125303]	-57.93%	
COC(=O)CN(C(=O)/C=C/c1ccc(Cl)c(Cl)c1)C1CCC(CN2CCC(c3c[nH]c4ccccc34)CC2)CC1 (centres unmarked) [TCMDC-140320]	0.7085%	
COc1cccc(C(=O)NCc2cccs2)c1Oc1ccccc1 [TCMDC-141236]	3.513%	
COc1cc2nc(N3CCC(CNC(=O)c4ccc(-c5ccc(Cl)cc5)cc4)CC3)nc(N)c2cc1OC [TCMDC-138718]	145.1%	
CN(C)Cc1ccc(-c2cccc(NC(=O)c3cccc(Cl)c3)c2)cc1 [TCMDC-132644]	-4.056%	
Cc1cc(=O)c(-c2ccc(Oc3cccc(C(F)(F)F)c3)cc2)c(C)[nH]1 [TCMDC-133308]		48.03%
CCN(CC)CCNC(=O)c1ccc(NC(=O)c2oc3c(Cl)cccc3c2C)cc1 [TCMDC-125463]	22.65%	
CCCC(=O)Nc1ccc(Nc2nc(C)cc(N3CCCC3)n2)cc1 [TCMDC-124718]	-11.42%	
CCOc1c(CNCCCNc2nc3ccccc3[nH]2)cc(I)cc1OC [TCMDC-140105]	34.54%	
CC(CN1CCN(C)CC1)C(=O)Nc1cccc(-c2cccc(-c3nc4ccc(F)cc4[nH]3)c2)c1 (stereo not drawn) [TCMDC-137145]	48.07%	
CCCS(=O)(=O)N1CCC(CO)(Cc2ccccc2C(F)(F)F)CC1 [TCMDC-124652]	66.01%	

Structure (SMILES)	% Inhibition	% Inhibition (% Inhibition)
COc1ccc(CNCc2ccc(-c3ccc(-c4nc5ccccc5[nH]4)cc3)cc2)cc1.O=C(O)C(F)(F)F [TCMDC-132730]	80.88%	
Fc1ccc2nc(-c3cccc(-c4cccc(CNCc5ccccc5)c4)c3)[nH]c2c1 [TCMDC-132699]	-56.67%	
COc1c(C2CCN(CCCCNC(=O)c3noc(-c4ccc(C#N)cc4)n3)CC2)ccc2c1CCCC2 [TCMDC-138814]	4.753%	
CC(C)NCc1ccc(-c2ccc(NC(=O)c3ccc(Cl)cc3)cc2)cc1 [TCMDC-132586]	47.91%	
CCOc1c(CNCCCNc2cc(=O)c3ccccc3[nH]2)cc(I)cc1OC [TCMDC-139847]	-35.79%	
Cc1cc(Nc2ncc(C#N)c(Nc3ccccc3C(N)=O)n2)ccc1N1CCN(C)CC1 [TCMDC-134115]	104.7%	
O=C(/C=C/c1ccc(Cl)c(Cl)c1)NCCCCCN1CCCN(C(=O)Nc2cc(Cl)cc(Cl)c2)CC1 [TCMDC-135760]	-3.132%	
COc1cc(OC)cc(C(=O)Nc2nc(-c3ccc(NC(=O)c4ccccc4)cc3)cs2)c1 [TCMDC-125112]	-27.73%	
CC1(C)N=C(N)N=C(N)N1c1cccc(Cl)c1 [TCMDC-123960]	45.27%	
COc1ccc(NC(=O)[C@H](CC(C)C)Nc2cc(C)nc(NCCc3ccccc3OC)n2)cc1 [TCMDC-134805]	-9.787%	
Nc1nc(N)c2c(ccc3nn(S(=O)(=O)N4CCCC4)cc32)n1 [TCMDC-137854]	1.328%	
Cc1cc(NCCc2ccccc2)nc(/N=C(\N)Nc2ccccc2Cl)n1 [TCMDC-138370]	92.38%	
CN(C)c1cc2c(Nc3ccc4nc(Cc5ccccc5)[nH]c4c3)ncnc2cn1 [TCMDC-137304]	-2.875%	
COc1ccc2nccc([C@@H](O)CN3CCC(NCCOc4ccncc4)CC3)c2c1 [TCMDC-140574]	11.37%	
CS(=O)(=O)Nc1ccc2[nH]cc(C3CCN(CC4CCC(NC(=O)/C=C/c5ccc(Cl)c(Cl)c5)CC4)CC3)c2n1 (centres unmarked) [TCMDC-140088]	4.239%	
Clc1ccc(OCCC2CCN(CCCCCCN3CCCCC3)CC2)cc1Cl [TCMDC-138982]	100.1%	
O=c1cc(NCCCNCc2cn(S(=O)(=O)c3ccccc3)c3ccccc23)[nH]c2ccccc12 [TCMDC-140361]	89.9%	
Cc1ccccc1C(=O)Nc1cccc(-c2nc3ncccn3c2C)c1 [TCMDC-125138]	25.46%	
Cn1cnc(CCNC(=O)c2ccc(-c3ccc(-c4nc5cc(C(F)(F)F)ccc5[nH]4)s3)cc2)c1 [TCMDC-132500]	-12.71%	
COc1ccc(Nc2cc(C)nc(Nc3ccc(NC(C)=O)cc3)n2)cc1 [TCMDC-124979]	-41.12%	
CCCCN1CC[C@@H](CCC(O)c2ccnc3ccc(OCCC(C)C)cc23)[C@@H](CC)C1 (some centres unmarked) [TCMDC-131481]	66.25%	
